One assay concerns Plasmodium falciparum. The assay is described as follows: GSK_TCMDC: Inhibition of Plasmodium falciparum Dd2 in whole red blood cells, using parasite LDH activity as an index of growth. Test compounds present at 2uM. The class given is functional.
What is called Inhibition is how much of the control response was suppressed. Take `CC(C)COc1cc(C(=O)Nc2cnc3ccccc3c2)ccc1[N+](=O)[O-]`: the Inhibition was 56%.

`O=C(CCN(Cc1ccco1)c1nc(-c2ccc(F)cc2)nc2ccccc12)NC1CC1` showed an Inhibition of 54%.

In the case of `CCOc1cc(C)ccc1N1CCN(CCN2CCC(NC(=O)c3ccc(-c4ccc(C#N)cc4)cc3)CC2)CC1`, the Inhibition is recorded as 3%.

In turn, `Fc1ccc2c(NN=Cc3ccc(Cl)cc3)ccnc2c1` yielded an Inhibition of 99%.

`CC1(C)CN(CCC2CCC(NC(=O)/C=C/c3ccccc3F)CC2)Cc2ccc(C#N)cc21.Cl` (stereo not given): the Inhibition stood at 82%.

For `CCC[C@@H]([C@@H](CC1CCC(C)CC1)C(=O)N[C@@H](CCCCNC(=O)c1ccccn1)C(=O)Nc1nccs1)N(O)C=O` (stereo not given in full), the Inhibition was 79%.

Molecule `CCCC(C)NC(=O)C(N)Cc1cccc(I)c1.O=C(O)C(F)(F)F` (stereo not given) gave an Inhibition of 65%.

As to `FC(F)(F)c1cccnc1N1CCC(Nc2nc3cc(Cl)ccc3[nH]2)CC1`, the Inhibition was found to be 39%.

Regarding `O=C(Nc1ccc(Cl)cc1F)NC1CCN(CCCCCNC(=O)C2CC2c2ccc(Cl)c(Cl)c2)CC1` (stereo not given), the Inhibition was 27%.

The molecule `CC(C)N1CCN(C(CN2CCN(CCCOc3cccc(-c4ccccc4)c3)CC2)c2ccc(F)cc2)CC1.Cl` (stereo not given) registered an Inhibition of 99%.

In the case of `CCN(CC)CCCOC(=O)c1ccc2c(c1)-c1ccc(C(=O)OCCCN(CC)CC)c3cccc-2c13.Cl`, the Inhibition is 96%.

Consider `COCCN(C(=O)Cc1cccs1)C(C(=O)NCc1ccc(OC)cc1)c1ccc(C(C)C)cc1` (stereo not given), for which the Inhibition is on record as 59%.

For the molecule `COc1cc(F)c2ncc(Cl)c([C@@H](O)CN3CCC(NCc4cc5c(cn4)OCCO5)CC3)c2c1.Cl`, the Inhibition is given as 100%.

Molecule `Cl.FC(F)(F)c1cc(CNCCCNc2nc3ccncc3[nH]2)ccc1Cl` yielded an Inhibition of 15%.

Turning to `CCOc1ccc2c(=NN=Cc3cccc(OC)c3)cc(C)[nH]c2c1`, the Inhibition was determined as 81%.

As for `Cc1cccc2nc(-c3ccc(-c4ccc(NC(=O)c5cncn5C)cc4)s3)[nH]c12`, the Inhibition is reported as 30%.

Turning to `Cc1cc2nc(-c3ccc(C(=O)NCc4cccc(F)c4)cc3)[nH]c2cc1C`, the Inhibition stood at 6%.

In the case of `COCC(=O)Nc1nc2ccccc2[nH]1`, the Inhibition stood at 1%.

As for `COc1cc(OC)cc(-c2nnc(Sc3ccc(C#N)c([N+](=O)[O-])c3)n2C)c1`, the Inhibition is 77%.

The molecule `CN(C)CCCOc1ccc(CN2CC[C@H](NC(=O)c3ccc(Cl)c(Cl)c3)C2)cc1Br.O=C(O)C(F)(F)F` had an Inhibition of 34%.

`Cc1onc(-c2ccccc2)c1-c1nc(NCc2ccccc2Cl)no1` returned an Inhibition of 92%.

For `O=C(Nc1ccc(Cl)cc1)Nc1ccc(OCC(O)CN2CCCCC2)cc1` (stereo not given), the Inhibition was 13%.

`CCCc1ccc(NC(=O)c2cccc(CN3CCCN(Cc4cccc(C#N)c4)CC3)c2)cc1.O=C(O)C(F)(F)F`: the Inhibition is 0%.

For the molecule `CCNc1cc(C(=O)N[C@@H](Cc2ccco2)[C@H](O)CNC2CCCCC2)cc(N2CCCCS2(=O)=O)c1.Cl`, the Inhibition came to 57%.

For `CC(CN(C)C)Oc1ccc2nc(-c3cccc(OCc4ccccc4)c3)[nH]c2c1C#N` (stereo not given), the Inhibition is on record as 94%.

In turn, `CCC(C)(C)n1c(C)cc2c3c(N)nc(N)nc3ccc21` gave an Inhibition of 85%.

With `Cc1cc(C(=O)CN2C(=O)NC(C)(c3cccc4ccccc34)C2=O)c(C)n1Cc1ccco1` (stereo not given), the Inhibition was determined as 23%.

`C=CCn1c(Cc2ccccc2)nnc1Sc1ccc(C#N)c([N+](=O)[O-])c1` displayed an Inhibition of 43%.

As for `CCOC(=O)c1ccc(NC(=O)Nc2ccc(-c3cccc(-c4nc5cccc(C)c5[nH]4)c3)cc2)cc1`, the Inhibition was determined as 100%.

`NCC1CCCN1Cc1cccc(-c2ccc(-c3nc4ccccc4[nH]3)s2)c1.O=C(O)C(F)(F)F` (stereo not given) showed an Inhibition of 66%.

For the molecule `CCCOc1cc(NC(=O)Nc2ccnc3ccccc23)cc(OCCC)c1.Cl`, the Inhibition is 98%.

Turning to `CC1(C)CCNc2cc(NC(=O)c3ccc(-c4ncccc4C(F)(F)F)cc3)ccc21.Cl`, the Inhibition is on record as 86%.

As for `Cc1cccc2nc(-c3cccc(-c4cccc(NC(=O)NCc5ccccc5)c4)c3)[nH]c12`, the Inhibition came out at 27%.

Molecule `CN(C)Cc1cccc(-c2ccc(NC(=O)c3ccc4c(=O)n(CCN5CCCCC5)cnc4c3)cc2)c1` came in with an Inhibition of 67%.

On to `Cl.N#Cc1cccc(NC(=O)Nc2ccc3c(c2)CCN(C2CCC2)CC3)c1`, for which the Inhibition was found to be 26%.

For the molecule `CS(=O)(=O)N(c1ccccc1)c1cc(C(=O)N[C@@H](Cc2ccccc2)[C@H](O)CNC2CCCCC2)cc(N2CCCC2=O)c1`, the Inhibition turned out to be 97%.

Molecule `CCN(CC)CCNC(=O)c1ccc(NC(=O)c2cn(-c3ccccc3)nc2-c2cccs2)cc1` had an Inhibition of 94%.

Regarding `N#Cc1ccc(N/C(=N\c2ccccc2Br)N(C2CCCCC2)C2CCCCC2)c(O)c1`, the Inhibition amounted to 96%.

For `CCN1CCN(Cc2c(O)ccc3c(=O)c(Oc4cc(C)cc(C)c4)c(C(F)(F)F)oc23)CC1`, the Inhibition was 90%.

On to `Cc1cc(Nc2cccc(C(F)(F)F)c2)nc(Nc2cccc(C(F)(F)F)c2)n1`, for which the Inhibition stood at 73%.

The next assay concerns HepG2. The assay is described as follows: GSK_TCMDC: Percent inhibition of human HepG2 cell line. Test compounds present at 10uM. The class given is functional.
`CC(C)COc1cc(C(=O)Nc2cnc3ccccc3c2)ccc1[N+](=O)[O-]` showed an Inhibition of 19%.

For `O=C(CCN(Cc1ccco1)c1nc(-c2ccc(F)cc2)nc2ccccc12)NC1CC1`, the Inhibition came to 0%.

Molecule `CCOc1cc(C)ccc1N1CCN(CCN2CCC(NC(=O)c3ccc(-c4ccc(C#N)cc4)cc3)CC2)CC1` had an Inhibition of 9%.

Consider `Fc1ccc2c(NN=Cc3ccc(Cl)cc3)ccnc2c1`, for which the Inhibition amounted to 7%.

Consider `CC1(C)CN(CCC2CCC(NC(=O)/C=C/c3ccccc3F)CC2)Cc2ccc(C#N)cc21.Cl` (stereo not given), for which the Inhibition was determined as 0%.

In the case of `CCC[C@@H]([C@@H](CC1CCC(C)CC1)C(=O)N[C@@H](CCCCNC(=O)c1ccccn1)C(=O)Nc1nccs1)N(O)C=O` (stereo not given in full), the Inhibition turned out to be 25%.

As for `CCCC(C)NC(=O)C(N)Cc1cccc(I)c1.O=C(O)C(F)(F)F` (stereo not given), the Inhibition is reported as 11%.

Molecule `FC(F)(F)c1cccnc1N1CCC(Nc2nc3cc(Cl)ccc3[nH]2)CC1` showed an Inhibition of 32%.

Consider `O=C(Nc1ccc(Cl)cc1F)NC1CCN(CCCCCNC(=O)C2CC2c2ccc(Cl)c(Cl)c2)CC1` (stereo not given), for which the Inhibition is reported as 46%.

The molecule `CC(C)N1CCN(C(CN2CCN(CCCOc3cccc(-c4ccccc4)c3)CC2)c2ccc(F)cc2)CC1.Cl` (stereo not given) gave an Inhibition of 100%.

`CCN(CC)CCCOC(=O)c1ccc2c(c1)-c1ccc(C(=O)OCCCN(CC)CC)c3cccc-2c13.Cl`: the Inhibition amounted to 22%.

In the case of `COCCN(C(=O)Cc1cccs1)C(C(=O)NCc1ccc(OC)cc1)c1ccc(C(C)C)cc1` (stereo not given), the Inhibition worked out at 0%.

`COc1cc(F)c2ncc(Cl)c([C@@H](O)CN3CCC(NCc4cc5c(cn4)OCCO5)CC3)c2c1.Cl` came in with an Inhibition of 11%.

`Cl.FC(F)(F)c1cc(CNCCCNc2nc3ccncc3[nH]2)ccc1Cl` came in with an Inhibition of 11%.

On to `CCOc1ccc2c(=NN=Cc3cccc(OC)c3)cc(C)[nH]c2c1`, for which the Inhibition is on record as 38%.

Turning to `Cc1cccc2nc(-c3ccc(-c4ccc(NC(=O)c5cncn5C)cc4)s3)[nH]c12`, the Inhibition is reported as 49%.

In the case of `Cc1cc2nc(-c3ccc(C(=O)NCc4cccc(F)c4)cc3)[nH]c2cc1C`, the Inhibition is listed as 0%.

Regarding `COCC(=O)Nc1nc2ccccc2[nH]1`, the Inhibition is reported as 0%.

In turn, `COc1cc(OC)cc(-c2nnc(Sc3ccc(C#N)c([N+](=O)[O-])c3)n2C)c1` showed an Inhibition of 1%.

`CN(C)CCCOc1ccc(CN2CC[C@H](NC(=O)c3ccc(Cl)c(Cl)c3)C2)cc1Br.O=C(O)C(F)(F)F` showed an Inhibition of 11%.

For `Cc1onc(-c2ccccc2)c1-c1nc(NCc2ccccc2Cl)no1`, the Inhibition is given as 2%.

`O=C(Nc1ccc(Cl)cc1)Nc1ccc(OCC(O)CN2CCCCC2)cc1` (stereo not given) registered an Inhibition of 18%.

`CCCc1ccc(NC(=O)c2cccc(CN3CCCN(Cc4cccc(C#N)c4)CC3)c2)cc1.O=C(O)C(F)(F)F` gave an Inhibition of 20%.

`CCNc1cc(C(=O)N[C@@H](Cc2ccco2)[C@H](O)CNC2CCCCC2)cc(N2CCCCS2(=O)=O)c1.Cl` displayed an Inhibition of 14%.

Regarding `CC(CN(C)C)Oc1ccc2nc(-c3cccc(OCc4ccccc4)c3)[nH]c2c1C#N` (stereo not given), the Inhibition amounted to 57%.

Molecule `CCC(C)(C)n1c(C)cc2c3c(N)nc(N)nc3ccc21` registered an Inhibition of 69%.

In the case of `Cc1cc(C(=O)CN2C(=O)NC(C)(c3cccc4ccccc34)C2=O)c(C)n1Cc1ccco1` (stereo not given), the Inhibition came out at 0%.

In the case of `C=CCn1c(Cc2ccccc2)nnc1Sc1ccc(C#N)c([N+](=O)[O-])c1`, the Inhibition worked out at 7%.

Regarding `CCOC(=O)c1ccc(NC(=O)Nc2ccc(-c3cccc(-c4nc5cccc(C)c5[nH]4)c3)cc2)cc1`, the Inhibition turned out to be 91%.

As to `NCC1CCCN1Cc1cccc(-c2ccc(-c3nc4ccccc4[nH]3)s2)c1.O=C(O)C(F)(F)F` (stereo not given), the Inhibition is recorded as 16%.

In the case of `CCCOc1cc(NC(=O)Nc2ccnc3ccccc23)cc(OCCC)c1.Cl`, the Inhibition was found to be 6%.

For `CC1(C)CCNc2cc(NC(=O)c3ccc(-c4ncccc4C(F)(F)F)cc3)ccc21.Cl`, the Inhibition came to 7%.

With `Cc1cccc2nc(-c3cccc(-c4cccc(NC(=O)NCc5ccccc5)c4)c3)[nH]c12`, the Inhibition amounted to 12%.

The molecule `CN(C)Cc1cccc(-c2ccc(NC(=O)c3ccc4c(=O)n(CCN5CCCCC5)cnc4c3)cc2)c1` returned an Inhibition of 23%.

Regarding `Cl.N#Cc1cccc(NC(=O)Nc2ccc3c(c2)CCN(C2CCC2)CC3)c1`, the Inhibition was found to be 22%.

Turning to `CS(=O)(=O)N(c1ccccc1)c1cc(C(=O)N[C@@H](Cc2ccccc2)[C@H](O)CNC2CCCCC2)cc(N2CCCC2=O)c1`, the Inhibition amounted to 8%.

Take `CCN(CC)CCNC(=O)c1ccc(NC(=O)c2cn(-c3ccccc3)nc2-c2cccs2)cc1`: the Inhibition was 30%.

On to `N#Cc1ccc(N/C(=N\c2ccccc2Br)N(C2CCCCC2)C2CCCCC2)c(O)c1`, for which the Inhibition came out at 4%.

`CCN1CCN(Cc2c(O)ccc3c(=O)c(Oc4cc(C)cc(C)c4)c(C(F)(F)F)oc23)CC1` showed an Inhibition of 6%.

In the case of `Cc1cc(Nc2cccc(C(F)(F)F)c2)nc(Nc2cccc(C(F)(F)F)c2)n1`, the Inhibition is given as 0%.

These data come from ChEMBL document CHEMBL1157539, “Thousands of chemical starting points for antimalarial lead identification” (Nature, 2010).
